This is part of a sample that, as a whole, favours compounds with a hit. Of some 83,000 tested, about 20% had one in any assay.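 Treatment: one concentration, 48 hours, 96-well format. Scoring: percent growth, with anything below 10 considered active.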 Activity calls are given as the source filed them.
Assays:
Experiment in all cases: NCI-60 one-dose screen, 48 h (100 = growth as untreated, 0 = no growth, -100 = all killed)
Settings in all cases: 10 µM unless noted
NCI-H23 lung = system: NCI-H23 lung
NCI-H226 lung = system: NCI-H226 lung
NCI-H322M lung = system: NCI-H322M lung
HOP-62 NSCLC = system: HOP-62 NSCLC
NCI-H460 lung = system: NCI-H460 lung
HOP-92 NSCLC = system: HOP-92 NSCLC
NCI-H522 lung = system: NCI-H522 lung
A549/ATCC NSCLC = system: A549/ATCC NSCLC
786-0 renal = system: 786-0 renal
COLO 205 colon = system: COLO 205 colon
DU-145 prostate = system: DU-145 prostate
K-562 leukemia = system: K-562 leukemia
MALME-3M melanoma = system: MALME-3M melanoma
MDA-MB-231 breast = system: MDA-MB-231 breast
RXF 393 renal = system: RXF 393 renal
SF-268 CNS = system: SF-268 CNS
SF-295 CNS = system: SF-295 CNS
SF-539 CNS = system: SF-539 CNS
UACC-257 melanoma = system: UACC-257 melanoma
M14 melanoma = system: M14 melanoma

Measured: growth

CCNC(=O)C#Cc1ccc2c(C(=Nc3ccc(CN(C)C)cc3)c3ccccc3)c(O)[nH]c2c1
inactive: NCI-H23 lung 14% | NCI-H226 lung 38.6% | NCI-H322M lung 14.4% | NCI-H460 lung 16.5% | NCI-H522 lung 48.9% | 786-0 renal 24.2% | DU-145 prostate 44.3% | SF-268 CNS 47.8% | SF-295 CNS 59.8%
active: HOP-62 NSCLC 4.11% | HOP-92 NSCLC -66.8% | A549/ATCC NSCLC 6.49% | COLO 205 colon -41% | K-562 leukemia 9.16% | MALME-3M melanoma -11.3% | MDA-MB-231 breast 3.36% | RXF 393 renal -33.7% | SF-539 CNS -6.1% | UACC-257 melanoma -36.3% | M14 melanoma -33.7%

COc1cc(F)c(F)c(Nc2ccc(I)cc2F)c1NS(=O)(=O)C1(C[C@H](O)CO)CC1
active: HOP-92 NSCLC -19.1% | COLO 205 colon -0.628% | MALME-3M melanoma 0.42% | RXF 393 renal -2.17% | UACC-257 melanoma -12.7% | M14 melanoma 7.68%
inactive: NCI-H23 lung 13% | NCI-H226 lung 41.3% | NCI-H322M lung 14.2% | HOP-62 NSCLC 25.1% | NCI-H460 lung 27.8% | NCI-H522 lung 31.4% | A549/ATCC NSCLC 26.3% | 786-0 renal 54.5% | DU-145 prostate 51.2% | K-562 leukemia 21.9% | MDA-MB-231 breast 23% | SF-268 CNS 52.9% | SF-295 CNS 59.9% | SF-539 CNS 53.5%

CCN(CC)CCOc1ccc(/C(=C(\C)c2ccc(Cl)cc2)c2ccc(Cl)cc2)cc1
inactive: NCI-H23 lung 60.7% | NCI-H226 lung 102% | NCI-H322M lung 87.3% | HOP-62 NSCLC 95.2% | NCI-H460 lung 36.4% | HOP-92 NSCLC 80.5% | NCI-H522 lung 81.7% | A549/ATCC NSCLC 45.2% | 786-0 renal 60.2% | DU-145 prostate 97.2% | MALME-3M melanoma 87.2% | MDA-MB-231 breast 84.3% | RXF 393 renal 51.2% | SF-268 CNS 80.7% | SF-295 CNS 65.2% | SF-539 CNS 67% | UACC-257 melanoma 96.1% | M14 melanoma 71%
active: COLO 205 colon 8.85% | K-562 leukemia 7.09%

CCn1c(-c2nonc2N)nc2c(C#CC(C)(C)O)ncc(OC[C@H]3CCCNC3)c21
inactive: NCI-H23 lung 78.7% | NCI-H226 lung 113% | NCI-H322M lung 75.2% | HOP-62 NSCLC 73% | NCI-H460 lung 56.6% | HOP-92 NSCLC 178% | NCI-H522 lung 12.7% | A549/ATCC NSCLC 87.8% | 786-0 renal 26.7% | COLO 205 colon 38.2% | DU-145 prostate 64.4% | K-562 leukemia 38.8% | MALME-3M melanoma 84.2% | MDA-MB-231 breast 84.2% | SF-268 CNS 81% | SF-295 CNS 41.4% | SF-539 CNS 27.1% | UACC-257 melanoma 130% | M14 melanoma 71%
active: RXF 393 renal 5.93%

NC(=O)c1c(OCc2c(F)cc(Br)cc2F)nsc1NC(=O)NCCCCN1CCCC1
active: NCI-H226 lung 9.08% | HOP-62 NSCLC -29.7% | NCI-H460 lung -23.1% | HOP-92 NSCLC -1.17% | NCI-H522 lung -61.8% | A549/ATCC NSCLC -15.6% | 786-0 renal -57.2% | COLO 205 colon -78.7% | K-562 leukemia -46.8% | MALME-3M melanoma -79.8% | MDA-MB-231 breast -38.1% | RXF 393 renal -81.9% | SF-295 CNS -81% | SF-539 CNS -92% | UACC-257 melanoma -80.3% | M14 melanoma -76.1%
inactive: NCI-H23 lung 21.2% | NCI-H322M lung 15.4% | DU-145 prostate 22.6% | SF-268 CNS 11.7%

C[C@@H](Oc1cc(-c2cnn(C3CCNCC3)c2)cnc1N)c1c(Cl)ccc(F)c1Cl
inactive: NCI-H322M lung 15.2%
active: NCI-H23 lung -10.4% | NCI-H226 lung -11.6% | HOP-62 NSCLC -34.8% | NCI-H460 lung -64.4% | HOP-92 NSCLC -51.9% | NCI-H522 lung -74.8% | A549/ATCC NSCLC -40.9% | 786-0 renal -74.7% | COLO 205 colon -78.5% | DU-145 prostate -0.0589% | K-562 leukemia -38.7% | MALME-3M melanoma -88.2% | MDA-MB-231 breast -58.6% | RXF 393 renal -87.3% | SF-268 CNS 1.66% | SF-295 CNS -72.1% | SF-539 CNS -95.5% | UACC-257 melanoma -83.3% | M14 melanoma -77.2%

CCOC(=O)c1sc(NC(=O)COc2ccc(/C=C3\Cc4ccc(Cl)cc4C3=O)cc2)nc1C
inactive: NCI-H23 lung 97.1% | NCI-H226 lung 97.1% | NCI-H322M lung 103% | HOP-62 NSCLC 109% | NCI-H460 lung 95% | HOP-92 NSCLC 92.5% | NCI-H522 lung 97.2% | A549/ATCC NSCLC 104% | 786-0 renal 110% | COLO 205 colon 118% | DU-145 prostate 117% | K-562 leukemia 102% | MALME-3M melanoma 110% | MDA-MB-231 breast 90.6% | RXF 393 renal 116% | SF-268 CNS 114% | SF-295 CNS 127% | SF-539 CNS 86.9% | UACC-257 melanoma 112% | M14 melanoma 107%

Cc1cccc(C)c1N1C(c2ccccc2)=NNC12C=CC(=O)c1c(O)cccc12 (stereo not given)
inactive: NCI-H23 lung 30.6% | NCI-H226 lung 94.6% | NCI-H322M lung 99.3% | HOP-62 NSCLC 39.4% | NCI-H460 lung 98.2% | HOP-92 NSCLC 115% | NCI-H522 lung 54.6% | A549/ATCC NSCLC 62.4% | 786-0 renal 105% | COLO 205 colon 97.7% | DU-145 prostate 93.7% | K-562 leukemia 46.5% | MALME-3M melanoma 62.7% | MDA-MB-231 breast 91.9% | RXF 393 renal 105% | SF-268 CNS 84.3% | SF-295 CNS 61.3% | SF-539 CNS 67.1% | UACC-257 melanoma 58.5% | M14 melanoma 54.2%

COc1cc2cc(NCc3ccc(F)cc3)nc(C)c2cc1OC
inactive: NCI-H23 lung 26.5% | NCI-H226 lung 48.5% | NCI-H322M lung 52.5% | HOP-62 NSCLC 54.7% | NCI-H460 lung 26.4% | HOP-92 NSCLC 25.3% | NCI-H522 lung 59.9% | A549/ATCC NSCLC 47.9% | 786-0 renal 32.2% | COLO 205 colon 34.2% | DU-145 prostate 58.1% | K-562 leukemia 11.7% | MALME-3M melanoma 87.7% | MDA-MB-231 breast 45.9% | RXF 393 renal 59.7% | SF-268 CNS 50.7% | SF-295 CNS 40.7% | UACC-257 melanoma 88.8% | M14 melanoma 32.2%
active: SF-539 CNS -4.69%

CCCCn1c(C)nc2cc(Nc3nc(N4CCCCC4)nc4nc[nH]c34)ccc21
active: HOP-92 NSCLC -9.51%
inactive: NCI-H23 lung 51.4% | NCI-H226 lung 44.4% | NCI-H322M lung 81.8% | HOP-62 NSCLC 62.1% | NCI-H460 lung 65.5% | NCI-H522 lung 52.6% | A549/ATCC NSCLC 48.4% | 786-0 renal 49.1% | COLO 205 colon 28.9% | DU-145 prostate 60.2% | K-562 leukemia 28.7% | MALME-3M melanoma 61.5% | MDA-MB-231 breast 39.2% | RXF 393 renal 22.1% | SF-268 CNS 60.4% | SF-295 CNS 47.1% | SF-539 CNS 71.2% | UACC-257 melanoma 62.1% | M14 melanoma 32.8%

O=C(c1c(F)ccc(NS(=O)(=O)N2CC[C@@H](F)C2)c1F)c1c[nH]c2ncc(-c3cnc(C4CC4)nc3)cc12
active: COLO 205 colon 0.255% | MALME-3M melanoma 0.406% | UACC-257 melanoma -21.3% | M14 melanoma -0.512%
inactive: NCI-H23 lung 58.6% | NCI-H226 lung 62.3% | NCI-H322M lung 21.6% | HOP-62 NSCLC 37.7% | NCI-H460 lung 37.3% | HOP-92 NSCLC 35.7% | NCI-H522 lung 32.5% | A549/ATCC NSCLC 33.8% | 786-0 renal 39.8% | DU-145 prostate 49.9% | K-562 leukemia 15.8% | MDA-MB-231 breast 35.5% | RXF 393 renal 10% | SF-268 CNS 49.4% | SF-295 CNS 42.8% | SF-539 CNS 53.5%

C=CC(=O)Nc1cccc(Nc2nc(Nc3ccc(N4CCN(C(C)=O)CC4)cc3OC)ncc2C(F)(F)F)c1
inactive: NCI-H23 lung 26.7% | NCI-H226 lung 26.8% | HOP-62 NSCLC 27.6% | DU-145 prostate 16.7% | K-562 leukemia 18.7% | MALME-3M melanoma 22.2% | MDA-MB-231 breast 21.7% | SF-268 CNS 24.1% | SF-295 CNS 39.5% | SF-539 CNS 18.6% | UACC-257 melanoma 24.5% | M14 melanoma 16.9%
active: NCI-H322M lung -28.9% | NCI-H460 lung 9.55% | HOP-92 NSCLC -18.1% | NCI-H522 lung -12% | A549/ATCC NSCLC 5.15% | 786-0 renal 8.43% | COLO 205 colon -37.4% | RXF 393 renal -11.2%

COc1ccc2c(c1)cn1c3ccc(O)cc3nc(N)c21
inactive: NCI-H23 lung 25.5% | NCI-H226 lung 45.2% | NCI-H322M lung 40.2% | HOP-62 NSCLC 25.1% | HOP-92 NSCLC 17.2% | NCI-H522 lung 14.2% | A549/ATCC NSCLC 38% | 786-0 renal 18.5% | DU-145 prostate 24.1% | K-562 leukemia 11.1% | MALME-3M melanoma 31.2% | MDA-MB-231 breast 23.6% | SF-268 CNS 31.6% | SF-295 CNS 21.9% | UACC-257 melanoma 60.4% | M14 melanoma 10.4%
active: NCI-H460 lung 8.48% | COLO 205 colon 9.91% | RXF 393 renal 3.22% | SF-539 CNS -23.2%

Cc1nc(-c2cn3c(n2)-c2ccc(-c4cnn(C(C)(C)C(N)=O)c4)cc2OCC3)n(C(C)C)n1
inactive: NCI-H23 lung 54.5% | NCI-H226 lung 32.7% | HOP-62 NSCLC 31.2% | NCI-H460 lung 18.7% | NCI-H522 lung 36.1% | COLO 205 colon 13.5% | DU-145 prostate 28.7% | K-562 leukemia 51% | MALME-3M melanoma 11.1% | MDA-MB-231 breast 31.8% | SF-268 CNS 33.1% | UACC-257 melanoma 20.2% | M14 melanoma 40.5%
active: NCI-H322M lung 2.09% | HOP-92 NSCLC 0.115% | A549/ATCC NSCLC 8.09% | 786-0 renal 7.76% | RXF 393 renal -28.1% | SF-295 CNS 3.66% | SF-539 CNS -19.5%

From PubChem BioAssay (NCI)
